# Vif imaging: HIV Vif inhibition. HEK293T cells, Vif self-association by quenched fluorescence, imaging, 24 h. inhibition, % at 7.49 µM. 340,000 tested, 0.35% active. AID 602346; in the data active = inhibition above about 50%, passing the limit was not always enough
# F508del corr: CFTR F508del correction in bronchial cells; CFBE cells, YFP halide quenching; stimulated with forskolin plus potentiator P3; % fluorescence drop versus neutral controls; activity (quench increase), % at 7.58 µM; 350,000 tested, 0.36% active;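 active = mean added fluorescence quench of at least 8% versus neutral control, with both replicates also reaching 8%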;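 note: cells transiently co-express mutant CFTR-F508del with the halide-sensitive YFP; corrector assay measuring rescue of mutant channel to the surface after 24 h compound exposure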
# FGF22 binding: shifts melting point of recombinant human FGF22. activity (Tm shift, normalised), % at 9.99 µM. AID 651658. 340,000 tested, 1.5% active. Q9HCT0. recombinant FGF22 thermal shift, SYPRO orange fluorescence; percent of sucrose octasulfate shift, DMSO zero;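 active = mean Tm shift, scaled 0 neutral to 100 positive control, at about 1.3% or above, every replicate too, limit read from the data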
# Target sequence (Q9HCT0 whole entry, looked up): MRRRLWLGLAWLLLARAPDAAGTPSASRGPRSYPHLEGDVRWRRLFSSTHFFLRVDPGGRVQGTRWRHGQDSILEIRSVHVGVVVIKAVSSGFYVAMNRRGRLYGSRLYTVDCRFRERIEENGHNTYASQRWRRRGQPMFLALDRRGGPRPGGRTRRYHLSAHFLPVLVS
# A number is an active result; . = inactive; ? = inconclusive; / = no result given. An excerpt weighted towards active compounds, which were near 1.7% of everything screened.
SMILES,Vif imaging,F508del corr,FGF22 binding
CC(C)NC(=O)Nc1ccc2c(c1)C(=O)N([C@H](C)CO)C[C@H](C)[C@@H](CN(C)C(=O)Nc1cccc3ccccc13)O2,/,.,.
CN=c1scc(-c2cccs2)n1/N=C/c1ccc(O)c(O)c1O,.,.,43.0
COc1ccc(-c2csc(Nc3ccc(S(=O)(=O)Nc4cc(C)on4)cc3)n2)cc1C,.,.,43.6
COc1ccc(CNC(=O)COC(=O)c2ccc(S(=O)(=O)N3CCOCC3)cc2)cc1,.,.,.
CC(=O)NNC(=O)CCn1nnc2ccccc21,.,.,43.9
Clc1cccc(C2Nc3cccc4cccc(c34)N2)c1,.,.,.
CCCCCCC(C)OC(=O)Nc1cccc2ccccc12 (stereo not drawn),.,.,.
CCSC1=NCCN1S(=O)(=O)c1ccc2ccccc2c1,.,.,43.6
O=C1CC(c2ccccc2)CC2=C1C=Nc1ccccc1N2 (stereo not drawn),.,9.2,.
Cn1c(-c2ccc3ccccc3n2)[n+](C)c2ccccc21,.,.,.
CCOC(=O)c1nccnc1C(=O)Nc1cccc(C(F)(F)F)c1,.,.,.
OC[C@@H]1Nc2ccc(C#Cc3ccc(F)cc3)cc2[C@H]2NCC[C@@H]12,/,.,/
CO/N=C/C(C#N)c1ncc(C(F)(F)F)cc1Cl (stereo not drawn),/,.,.
NS(=O)(=O)c1ccc(NC(=O)COC(=O)COc2ccc(Cl)cc2)cc1,.,.,43
COc1cccc(C(=O)NCC2(c3ccc(OC)c(OC)c3)CCCC2)c1,?,.,.
Cc1ccc(N=C2NC(=O)/C(=C\c3ccco3)S2)cc1,.,/,/
CN1/C(=C\C(=S)Nc2ccccc2)C(C)(C)c2ccccc21,.,.,.
COc1ccc2c3c(n(C)c2c1)[C@H](CO)N(C(=O)CC1CC1)CC31CCN(C(=O)C2CCCC2)CC1,/,.,.
O=C(O)c1ccccc1C(=O)NC1CCCc2ccccc21 (stereo not drawn),/,.,.
CC1=C(C(=O)OCC2CCCO2)C(c2coc3ccc(C)cc3c2=O)C2=C(CCCC2=O)N1 (stereo not drawn),.,.,64.3
CCCNC(=O)Nc1ccc2c(c1)C(=O)N(C)C[C@H](OC)[C@@H](C)CN(C(=O)C1CCOCC1)[C@@H](C)CO2,/,.,.
C[C@H](CO)N1C[C@H](C)[C@H](CN(C)Cc2ccc3c(c2)OCO3)Oc2cc(-c3cccc(C(=O)N(C)C)c3)ccc2S1(=O)=O,/,.,.
O=C(COc1cccc2cccnc12)NCC(F)(F)F,.,/,/
COc1ccc(NC(=O)Nc2ccc3c(c2)CC(=O)N([C@H](C)CO)C[C@@H](C)[C@H](CN(C)S(=O)(=O)c2ccccc2)O3)cc1,/,.,.
CNC[C@H]1OCCCC[C@@H](C)Oc2ccc(NC(=O)Nc3ccc(C(F)(F)F)cc3)cc2C(=O)N([C@@H](C)CO)C[C@H]1C,/,.,.
SMILES,Vif imaging,F508del corr,FGF22 binding
Cc1ccc(C2=NN(S(=O)(=O)c3ccccc3)C(c3ccccc3O)C2)cc1 (stereo not drawn),.,.,43.6
O=C1CC(c2ccc(O)cc2)Oc2cc(O)cc(O)c21 (stereo not drawn),.,.,.
CCOC(=O)CSC1=C(C#N)C(c2ccc(C)s2)CC(=O)N1 (stereo not drawn),.,8.6,.
CCC1(C)COC(C)(CC(=O)NNC(=O)Nc2ccccc2)OC1 (stereo not drawn),.,.,43.5
C[C@@H]1CN([C@H](C)CO)C(=O)Cc2cc(NC(=O)Nc3ccc4c(c3)OCO4)ccc2O[C@@H]1CN(C)S(=O)(=O)c1cccs1,/,.,.
COc1cc(Cl)c(C)cc1NC(=O)CCN1C(=O)NC(C)(C)C1=O,.,.,43
O=C(C[C@@H]1C=C[C@@H](NC(=O)c2cccc(F)c2)[C@H](CO)O1)Nc1nccs1,/,.,.
Cc1noc(C)c1NC(=O)N(C)C[C@H]1OCc2ccccc2-c2ccccc2C(=O)N([C@@H](C)CO)C[C@@H]1C,/,.,.
CCOC(=O)Cc1cc(=O)n2[nH]c(C)c(-c3ccccc3)c2n1,.,/,/
CNC[C@@H]1Oc2ccc(NC(=O)Cn3cnnn3)cc2C(=O)N([C@H](C)CO)C[C@@H]1C,/,.,.
C#CCOCCOCCOCCNc1nc(N2CCN(C(=O)[C@H](CO)n3cc([C@@H](N)C(C)C)nn3)CC2)nc(N2CCN(C(=O)[C@H](CCCCN)n3cc([C@@H](N)[C@H](C)CC)nn3)CC2)n1,/,.,43
CCC(=O)N(C)C[C@H]1Oc2cc(C3=CCCCC3)ccc2S(=O)(=O)N([C@@H](C)CO)C[C@H]1C,/,.,/
Cc1noc(C)c1S(=O)(=O)Nc1ccc2c(c1)C(=O)N([C@H](C)CO)C[C@@H](C)[C@H](CN(C)S(=O)(=O)c1ccc(Cl)cc1)O2,/,.,.
COCCNC(=O)NC(=O)CN1CCN(C(c2ccccc2)c2ccccc2)CC1,.,.,43.3
CN(C)Cc1cn(CC[C@H]2CC[C@@H](NS(=O)(=O)c3ccc(-c4ccccc4)cc3)[C@H](CO)O2)nn1,/,.,.
Cc1cc(Cl)ccc1Oc1ncnc2onc(C)c12,.,.,.
CO[C@H]1CN(C)C(=O)c2ccc(NS(=O)(=O)c3ccccc3)cc2OC[C@@H](C)N(Cc2nccs2)C[C@H]1C,/,.,.
C[C@H]1CN([C@@H](C)CO)C(=O)Cc2cc(NC(=O)C3CCCCC3)ccc2O[C@@H]1CN(C)C(=O)Nc1cccc2ccccc12,/,.,.
CO[C@@H](CN(C)S(=O)(=O)c1cn(C)cn1)[C@H](C)CN(C(=O)Nc1ccc(C(F)(F)F)cc1)[C@@H](C)CO,/,.,.
C/C=C/c1ccc2c(c1)O[C@H](CN(C)C(=O)Nc1cccc(F)c1)[C@H](C)CN([C@H](C)CO)S2(=O)=O,/,.,.
O=C(NC1CCCc2ccccc21)c1ccccc1Br (stereo not drawn),60,.,.
Cc1ccccc1COc1ccc(/C=C(\C#N)C(N)=O)cc1,.,.,44
O=C(COc1ccc(C(=S)N2CCOCC2)cc1)Nc1ccccc1C(F)(F)F,.,.,44
C[C@@H]1CCCCO[C@@H](CN(C)S(C)(=O)=O)[C@@H](C)CN([C@H](C)CO)C(=O)c2cc(NC(=O)Cc3ccccc3)ccc2O1,/,.,.
O=c1cc(-c2ccccc2)[nH]c2ccc(F)cc12,.,8.6,.
SMILES,Vif imaging,F508del corr,FGF22 binding
O=C(COc1ccc(C(=S)N2CCCC2)cc1)Nc1ccccc1C(F)(F)F,.,.,.
COc1ccccc1CNC(=O)c1cc(-c2ccccc2)nn1CC1CC(c2cccc([N+](=O)[O-])c2)=NO1 (stereo not drawn),/,.,.
CCCN1C[C@H](C)[C@@H](OC)CN(C)C(=O)c2ccc(NC(=O)c3ccc(F)cc3)cc2OC[C@H]1C,/,.,/
O=C(NCC1CCCO1)c1ccc(NS(=O)(=O)c2ccccc2)cc1 (stereo not drawn),.,.,45
O=C1C2C3C=CC(CC3)C2C(=O)N1c1ccc(Cl)cc1 (stereo not drawn),.,.,.
COc1ccc2c(C#CCCO)c(-c3ccc(S(C)(=O)=O)cc3)sc2c1,.,.,45
C[C@@H]1CN([C@H](C)CO)C(=O)Cc2cc(NC(=O)CCN3CCOCC3)ccc2O[C@H]1CN(C)C(=O)NC1CCCCC1,/,.,.
Cc1ccc(OCc2nnc(SC(C)C(=O)O)n2Cc2ccccc2)cc1 (stereo not drawn),.,.,.
COc1cccc2c1C(=O)c1c(O)c3c(c(O)c1C2=O)C[C@](O)(C(C)=O)C[C@H]3O[C@@H]1C[C@@H](N)[C@@H](O)[C@@H](C)O1,.,30.9,.
CCCOc1ccc(-c2c(C(=O)N/N=C/c3ccc(C)cc3)nnn2-c2nonc2N)cc1,54.3,.,.

# High-throughput results: PubChem BioAssay, Broad Institute
